In PubChem BioAssay AID1626 (SRMLSC, 2009) one finds inhibition data, which are given here for 98 compounds.

The campaign covered roughly 220,000 compounds. About 2,000 (0.91%) were called active. Another 2% or so got no clear call; they are omitted. Not all results are given here. Measured potencies and affinities stand elsewhere. Values without a mark were called inactive. No stated cut-off is given here; in the data, inconclusive means inhibition above about 80% without an active follow-up result; inactive means below that; test concentration not stated here.

The nature of the assay: M. tuberculosis H37Rv growth inhibitors, H37Rv strain (AID 1626).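 Further: bacteria incubated seven days before Alamar blue readout; 0% = bacteria only wells and 100% = bacteria with antibiotic wells.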 Conditions: stronger effect = higher value, concentration not given here.
In general, inhibition refers to the relative decrease from the control value, in per cent. As for `COc1ccc(NC(=O)C(=O)NCCCn2ccnc2)cc1`, the inhibition was -13.8%.

For the compound `O=C(Nc1csc([N+](=O)[O-])c1)Nc1c(Cl)cccc1Cl`, the inhibition was 0.45%.

With `O=C(Nc1csc([N+](=O)[O-])c1)Nc1ccccc1Cl`, the inhibition was 76.8%.

`O=C(CN(CCc1ccccc1)S(=O)(=O)c1ccc(Br)cc1)N/N=C/c1ccccc1C(=O)O`: the inhibition was 1.98%.

With `COc1ccc(-n2nc(C(N)=O)c(O)cc2=O)cc1`, the inhibition was -4.24%.

For `COc1ccccc1CNC(=O)CN1C(=O)CSc2ccc(S(=O)(=O)N3CCCC3)cc21`, the inhibition was -3.73%.

For the compound `CCOC(=O)c1ccc(N2C(=O)c3n[nH]c(C)c3C2c2ccccc2)cc1` (stereo not drawn), the inhibition is -3.14%.

`CCOC(=O)c1ccc(N2C(=O)c3n[nH]c(C)c3C2c2ccco2)cc1` (stereo not drawn): the inhibition was 0.01%.

Consider `Cc1[nH]c2ccc(F)cc2c1CCN(Cc1cccnc1)C(=S)Nc1ccccc1`, for which the inhibition was -0.56%.

On to `CCCCCCCN1C2=NCCN2c2ccccc21`, for which the inhibition was -5.76%.

`CCCCC1=CC2=CC(=O)C(C)(OC(=O)CC)C(=O)C2=CN1CCN1CCOCC1` (stereo not drawn): the inhibition is 2.28%.

Regarding `Cc1ccc(C2C(C#N)=C(N)OC3=C2C(=O)CC(C)(C)C3)s1` (stereo not drawn), the inhibition is 2.18%.

In the case of `CC1(C)CC(=O)C2=C(C1)OC(N)=C([N+](=O)[O-])C2c1cccs1` (stereo not drawn), the inhibition was 3.66%.

For `O=C1/C(=C/c2ccccc2Cl)N2CCC1CC2`, the inhibition was 7.2%.

`Cc1ccc2c(c1)C(c1ccncc1)=NNC(c1ccc(F)cc1)=N2`: the inhibition is 5.08%.

Regarding `COc1ccc(-c2ccc([C@H]3[C@@H]4C=CCC[C@@]4(C)C(=O)N3Cc3ccccc3)c(F)c2)cc1`, the inhibition is 21.9%.

Turning to `COc1ccc(-c2ccc(OC)c([C@H]3[C@@H]4C=CCC[C@@]4(C)C(=O)N3Cc3ccccc3)c2)cc1OC`, the inhibition was 10.5%.

`O=C(CCn1c(=O)oc2ccccc21)N(Cc1ccccc1)c1ccccc1`: the inhibition was -1.76%.

Consider `Cc1nc2c(cnn2-c2ccccc2)c(=O)n1/N=C/c1ccccc1`, for which the inhibition is 3.66%.

Consider `COc1ccc(C(=O)Cc2nnc(C)s2)c(OC)c1`, for which the inhibition is -1.08%.

As to `Cc1[nH]c2ccccc2c1-c1csc(NC(=O)CN2CCOCC2)n1`, the inhibition is 1.74%.

For `O=C(COC(=O)c1c2c(nc3ccccc13)CCCC2)Nc1ccc2c(c1)OCO2`, the inhibition is 4.85%.

As to `O=C(COC(=O)c1cc(-c2ccccc2)nc2ccccc12)Nc1ccc2c(c1)OCO2`, the inhibition was -6.74%.

Consider `COc1ccc(S(=O)(=O)N2CCCCCC2)cc1C(=O)OC(C)C(N)=O` (stereo not drawn), for which the inhibition is -6.24%.

As to `CCN(CCCNC(=O)C1CCCN(S(=O)(=O)c2cnc[nH]2)C1)c1ccccc1` (stereo not drawn), the inhibition was -7.75%.

`COc1ccc(C)cc1NC(=O)C(OC(=O)C1CC1)c1ccccc1` (stereo not drawn): the inhibition was 0.31%.

For `O=C(COC(=O)c1ccccc1)Nc1ccc(Cl)cn1`, the inhibition is -1.7%.

As to `COc1ccc(C(=O)OCC(=O)Nc2ccc(Cl)cn2)cc1`, the inhibition was -2.66%.

Regarding `O=C(CCN1C(=O)S/C(=C\c2cccs2)C1=O)NC1=NCCS1`, the inhibition is -3.39%.

On to `Nc1nc(CN2CCCCCC2)nc(Nc2ccccc2)n1`, for which the inhibition is 0.64%.

Regarding `CCOC(=O)N1CCN(Cc2nc(N)nc(Nc3ccc(OCC)cc3)n2)CC1`, the inhibition was -0.7%.

Consider `CCOc1ccc(NC(=O)CCN2CCN(c3ccccc3OC)CC2)cc1`, for which the inhibition is 7.58%.

Turning to `COc1cc(NC(=O)CCN2CCN(c3ccccc3F)CC2)cc(OC)c1`, the inhibition is -9.84%.

Take `COc1ccc(Nc2nc(N)nc(COc3ccc(OC)cc3)n2)cc1`: the inhibition is 3.88%.

For the compound `COc1ccc(Nc2nc(N)nc(CCl)n2)cc1`, the inhibition is 63.6%.

For the compound `Nc1nc(CN2CCN(c3ccccc3F)CC2)nc(Nc2ccccc2)n1`, the inhibition was 55.9%.

On to `Nc1nc(CN2CCN(Cc3ccccc3)CC2)nc(Nc2ccccc2)n1`, for which the inhibition was -0.83%.

Turning to `Cc1cc(Nc2ccc(C)c(Br)c2)n2nc(C)nc2n1`, the inhibition was -3.51%.

With `Cc1cccn2c(=O)c(/C=N/O)c(Nc3ccccc3F)nc12`, the inhibition is -2.23%.

Take `CCOC(=O)c1cccc(NC(=O)CN(c2ccc(C)cc2)S(=O)(=O)c2c(C)n[nH]c2C)c1`: the inhibition was -3.83%.

As for `COc1cccc(Nc2nc(N)nc(CCl)n2)c1`, the inhibition was 75.6%.

On to `Cc1ccc(Nc2nc(N)nc(CCl)n2)cc1`, for which the inhibition is 73.8%.

In the case of `COc1cccc(-c2nc(-c3ccccn3)no2)c1OC`, the inhibition is -1.55%.

As for `COc1cnc(N(C)C)nc1Sc1ccc(Cl)cc1`, the inhibition is -2.94%.

For `COc1ccccc1-c1nc(-c2ccccn2)no1`, the inhibition is 0.6%.

For `FC(F)(F)c1cc(Sc2ccccc2)nc(-c2ccccn2)n1`, the inhibition is 4.07%.

Consider `Cc1ccc(SCc2nc(-c3ccccn3)no2)cc1`, for which the inhibition was 11.6%.

`CCOC(=O)CSc1nc(-c2ccccn2)ncc1OC`: the inhibition was 10.3%.

For the compound `COc1cnc(-c2ccccc2)nc1Sc1ccccc1`, the inhibition was -2.28%.

Turning to `COc1ccc(Sc2cc(C(F)(F)F)nc(-c3ccccn3)n2)cc1`, the inhibition was 4.59%.

As for `c1ccc2c(N3CCCCC3)nnc(N3CCCCC3)c2c1`, the inhibition was -2.8%.

`Cc1nc(-c2ccccc2)sc1C1(C)CC(c2ccc(C#N)cc2)=NO1` (stereo not drawn): the inhibition was -5.09%.

As for `Cc1cnc(C(=O)OCC(=O)Nc2cc(Cl)cc(Cl)c2)cn1`, the inhibition was -2.03%.

For `CC(=O)N1CCC2(CC1)CC(=O)c1cc(OCC(=O)NCc3ccc(C)cc3)ccc1O2`, the inhibition was 4.89%.

Take `CCOc1ccc(Cc2noc3c2C(=O)CC(C)(C)C3)cc1OCC`: the inhibition was 5.77%.

`O=C(CNc1cc(S(=O)(=O)N2CCCC2)ccc1OCC(F)(F)F)Nc1cc(Cl)cc(Cl)c1`: the inhibition is 0.25%.

Take `CCC12CN3CCN(CC(C3)C1O)C2` (stereo not drawn): the inhibition was -8.91%.

`CCOC(=O)C(NC(=O)CC(C)C)(Nc1sc(C)c(CC)c1C#N)C(F)(F)F` (stereo not drawn): the inhibition was -1.9%.

On to `NCC(c1ccccc1)c1c[nH]c2ccccc12` (stereo not drawn), for which the inhibition was -2.1%.

Turning to `OC(CNCc1cccc(Cl)c1)c1ccccc1` (stereo not drawn), the inhibition is 6.44%.

In the case of `COc1ccc(C2=NCCn3cccc32)c(OC)c1`, the inhibition is 4.72%.

On to `Cc1ccccc1Nc1c(-c2cccnc2)nc2ccccn12`, for which the inhibition is 3.53%.

In the case of `Cc1ccn2c(Nc3ccc4c(c3)OCO4)c(-c3ccccn3)nc2c1`, the inhibition is 12.5%.

`Cc1ccn2c(NC3CCCC3)c(-c3cccs3)nc2c1`: the inhibition is -6.97%.

Consider `Cc1ccc(Nc2c(-c3ccccc3)nc3cnccn23)cc1`, for which the inhibition is 3.65%.

For `Cc1ccc(-c2nc3ncccn3c2Nc2ccccc2C)o1`, the inhibition was 10.9%.

Turning to `Cc1ccn2c(Nc3ccccc3C)c(-c3cccnc3)nc2c1`, the inhibition was 3.46%.

For the compound `Cc1ccn2c(NC3CCCC3)c(-c3ccncc3)nc2c1`, the inhibition is -0.8%.

For `Cc1ccn2c(Nc3ccccc3C)c(-c3ccncc3)nc2c1`, the inhibition is -1.59%.

For `CCOc1ccccc1NC(=O)CN1C(=O)COc2ccc(Cl)cc21`, the inhibition is -3.19%.

`Cc1cc(CNC(=O)Cn2nc(C)c([N+](=O)[O-])c2C)c2ccccc2n1`: the inhibition is -7.05%.

Take `Oc1cccnc1CCc1ccccc1`: the inhibition was -10.6%.

Take `CCOC(=O)c1sc(NC(=O)c2ccc(C)o2)nc1C`: the inhibition was 2.75%.

For the compound `CCCn1nnc(NC(=O)c2cccnc2Cl)n1`, the inhibition is 7.01%.

Take `Cc1cc(NC(=O)CSc2nc(C3CCCCC3)nc3ccccc23)no1`: the inhibition was 7.18%.

As to `Nc1c(-c2ccccc2)cnc2cc(-c3ccccc3)nn12`, the inhibition was 4.02%.

On to `Cc1ccn2c(NCc3ccccc3)c(-c3cccs3)nc2c1`, for which the inhibition was 6.23%.

With `Cc1ccc(-c2nc3cnccn3c2Nc2ccccc2)o1`, the inhibition was 9.96%.

For `CCOc1ccccc1NC(=O)NC1(C(=O)N2CCOCC2)CCCCC1`, the inhibition is -10.7%.

For `O=C(CSc1nnc(-c2ccc(O)cc2)n1Cc1ccco1)c1cccs1`, the inhibition was 2.2%.

Regarding `O=C(CSCc1ccco1)c1cccs1`, the inhibition is -1.66%.

`O=S(=O)(c1cccc2cccnc12)N1CCN(Cc2ccc3c(c2)OCO3)CC1`: the inhibition was -5.89%.

Take `Cc1[nH]c2ccccc2c1/C=N/NC(=O)CNC(=O)COc1ccccc1`: the inhibition was 10%.

As to `COc1ccc(-c2noc(CN3CCCCC3c3nccn3C)n2)cc1` (stereo not drawn), the inhibition was 6.82%.

As for `COc1ccc(OC)c(-c2nc(CN3CCCCC3c3cccnc3)c(C)o2)c1` (stereo not drawn), the inhibition was -0.43%.

As to `CC(C)N(Cc1nccn1C)C(=O)CCc1nnc(CCCc2ccccc2)o1`, the inhibition is -2.35%.

For the compound `CCCCNc1nc(N(C)c2ccccc2)nc(-n2ccnc2)n1`, the inhibition is 51.3%.

Take `c1ccc(-c2nc(-n3ccnc3)nc(-n3ccnc3)n2)cc1`: the inhibition is 3.02%.

With `c1ccc(N(c2ccccc2)c2nc(-n3ccnc3)nc(-n3ccnc3)n2)cc1`, the inhibition is -4.28%.

In the case of `c1ccc(-c2ccc(CN3CCN(c4ncccn4)CC3)cc2)cc1`, the inhibition is -1.29%.

Take `c1ccc(-c2nc(NC3CC3)nc(-n3ccnc3)n2)cc1`: the inhibition was -0.68%.

For the compound `C=CCNc1nc(-c2ccccc2)nc(-n2ccnc2)n1`, the inhibition is 16.6%.

Take `Nc1nc(N2CCCCC2)nc(N(c2ccccc2)c2ccccc2)n1`: the inhibition is 1.26%.

In the case of `COc1nc(N(c2ccccc2)c2ccccc2)nc(-n2ccnc2)n1`, the inhibition was 25.8%.

Turning to `Cc1nccc(-c2sc(-c3cccs3)nc2C)n1`, the inhibition is 2.12%.

Regarding `COc1ccc(N2C(=O)N(Cc3ccccc3F)c3ccccc3S2(=O)=O)cc1`, the inhibition is 6.95%.

Consider `CCCCNC(=O)c1ccc(SCC(=O)N(CC)CC)c([N+](=O)[O-])c1`, for which the inhibition is 0.05%.

On to `Brc1ccc(Oc2ncc(CN3CCN(c4ccccc4)CC3)s2)cc1`, for which the inhibition is 2.17%.
